Assay outcomes (PubChem BioAssay)
Shn3 3UTR inh: Schnurri-3 reporter inhibition in Clone20 osteoblasts | Clone20 osteoblast Shn3 3'UTR firefly luciferase, 24 h | inhibition, % at 12.5 µM | 0.52% of 360,000 active;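 active = mean inhibition of at least 75% with every replicate also reaching 75%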;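 note: 0% = median of neutral control wells and 100% = pilot-screen positive control compound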
PAX8 inh HTS: lowers PAX8-driven luciferase in RMG-I cells. RMG-I TPO-luciferase reporter, SteadyGlo, 24 h. inhibition, % at 12.6 µM. 1.2% of 360,000 active. AID 652154;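 active = mean replicate inhibition at least 60% with every replicate also reaching 60%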;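 note: luciferase light reporting Pax8 driven TPO promoter activity; plate controls were median of neutral control wells for no effect and mitoxantrone controls for full effect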
EBV LMP1 NFkB: reduces LMP1-driven NF-kappaB luciferase signal; LMP1-induced NF-kappaB luciferase reporter cells, luminescence; inhibition, % at 12.5 µM; 0.69% of 350,000 active; AID 504558; in the data active = inhibition above about 41%;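 note: 0% = neutral control wells and 100% = reference inhibitor control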
EWS-Fli block: EWS/Fli transcriptional activity inhibition; inhibition, % at 12.6 µM; 0.67% of 350,000 active; A673 NR0B1-luciferase reporter, viability-normalised;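 active = mean inhibition of at least 50% after viability correction, with every replicate also passing that limit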;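 note: firefly luciferase signal divided by Alamar Blue viability fluorescence both relative to DMSO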
TRPM1 prom inh: reduces MITF-dependent TRPM1 promoter luciferase signal. 0.83% of 330,000 active. inhibition, % at 12.5 µM. AID 488899. SK-MEL-5 TRPM1 promoter luciferase, 24 h;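 active = mean inhibition across replicates of 60% or more, whatever share of single replicates reaches that level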
LGR2 antag: blocks bursicon-induced cAMP signaling via Drosophila LGR2 | 0.35% of 380,000 active | HEK293 LGR2, CRE-luciferase, bursicon-stimulated, 4 h | AID 720647 | inhibition, % at 9.99 µM;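 active = drop in luminescence signal, shown as inhibition above about 50% in the replicate tests, limit read from the data, passing the limit was not always enough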;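 note: agonist challenge used bursicon conditioned medium at about half maximal strength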
The depositor's hits bear a star; i = inactive; ? = inconclusive; · = no result shown; ! = not confirmed by another sample. In the library only some 2.2% were active in any assay of this set; here they are far more common.

SMILES | Shn3 3UTR inh | PAX8 inh HTS | EBV LMP1 NFkB | EWS-Fli block | TRPM1 prom inh | LGR2 antag
O=C(Nc1cc(F)ccc1F)N1CC(=O)N2[C@H](CO)[C@@H](c3ccc(-c4ccc(F)cc4)cc3)[C@@H]2C1 | · | -7.2 | · | 6.5 | · | 9.4
CO[C@@H]1CN(C)C(=O)c2cc(NC(=O)CC(F)(F)F)ccc2OC[C@@H](C)N(S(=O)(=O)c2cn(C)cn2)C[C@H]1C | · | -0.8 | · | -1.4 | · | -2.5
OCCN1CCN(Cc2cc(Cl)c3cccnc3c2O)CC1 | 16.4 | · | 22.9 | · | 8.4 | 20.1
C[C@@H]1CN([C@@H](C)CO)C(=O)Cc2cc(NC(=O)Nc3ccc4c(c3)OCO4)ccc2O[C@H]1CN(C)S(=O)(=O)c1cccs1 | · | -12.4 | · | 4.7 | · | 5.5
COc1ccc(NC(=O)Nc2ccc3c(c2)C(=O)N([C@H](C)CO)C[C@H](C)[C@H](CN(C)Cc2ccc(C(F)(F)F)cc2)OCCCC[C@@H](C)O3)cc1 | · | 49.9 | · | -1.0 | · | -4.7
CCc1ccc(-n2c(O)c(C=NCCN(CC)CC)c(=O)[nH]c2=O)cc1 | 95.8* | · | -2.5 | · | 3.9 | ·
CC(=O)Nc1ccc2c(c1)C(=O)N(C)[C@H]1CC[C@H](CC(=O)Nc3cccc(C(C)C)c3)O[C@@H]1CO2 | · | 22.6 | · | 1.1 | · | 4.1
O=C1CN(S(=O)(=O)Cc2ccccc2)C[C@@H]2[C@@H](c3ccc(C#CC4CC4)cc3)[C@@H](CO)N12 | · | 79.2* | · | 7.9 | · | 2.0
Cc1oc2c(c(=O)c1C)C(=O)CC(c1ccccc1)C2 (stereo unspecified) | 5.3 | · | 1.7 | · | 0.7 | ·
CO[C@H]1CN(C)C(=O)c2cc(NC(=O)NC(C)C)ccc2OC[C@H](C)N(C(=O)C2CCC2)C[C@@H]1C | · | -11.7 | · | -3.9 | · | 5.6
CN(c1ccccc1)S(=O)(=O)c1cccc(NC(=O)c2cc(=O)c3ccccc3o2)c1 | 34.6 | -9.7 | 5.2 | 16.3 | 14.3 | 67.5*
COc1cccc(-c2cnc3c(c2)C(=O)N([C@H](C)CO)C[C@H](C)[C@H](CN(C)Cc2ccc(C(=O)O)cc2)O3)c1 | · | 11.4 | · | -12.0 | · | 4.2
COCCC(=O)N1CCCC(C(=O)c2ccc(C(F)(F)F)cc2)C1 (stereo unspecified) | -15.2 | 19.9 | 49.0* | 1.4 | 4.7 | -30.0
Cc1ccccc1-c1ccc(C2[C@@H]3CN(C(=O)Cc4ccccc4)C[C@H]2N3)cc1 (stereo partly specified) | · | 33.1 | · | 55.8*! | · | 13.6
C[C@@H]1CN([C@@H](C)CO)C(=O)Cc2cc(NS(C)(=O)=O)ccc2O[C@H]1CN(C)Cc1ccc(Oc2ccccc2)cc1 | · | 39.2 | · | i | · | 1.1
COc1ccc(-c2ccc3c(c2)[C@@H]2[C@@H](CCN2C(=O)c2cnccn2)[C@H](CO)N3)cc1 | · | -25.9 | · | -11.1 | · | -23.5
CCCC(=O)N1CC2(C1)CN(C(=O)C1CC1)[C@H](CO)c1[nH]c3cc(OC)ccc3c12 | · | -8.9 | · | -4.4 | · | 15.8
O=C(c1ccc2c(c1)OCO2)N1CCN(c2ccc(C(F)(F)F)cn2)CC1 | -14.1 | 131.9* | 13.4 | -5.9 | 4.2 | 3.3
COc1ccc(N2CCN(CCNC(=O)c3c(C)cc(=O)oc3C)CC2)cc1 | 8.3 | · | 50.7* | · | -8.1 | 9.1
Cc1noc(C)c1S(=O)(=O)Nc1ccc2c(c1)CC(=O)N([C@H](C)CO)C[C@@H](C)[C@@H](CN(C)S(=O)(=O)c1cccs1)O2 | · | · | · | 0.6 | · | -28.2
COc1ccc(-c2cc(=O)c3cc(OC)ccc3o2)cc1 | 41.2 | · | 22.7 | 52.2* | 22.8 | 2.1
Fc1ccc(/C=N/NC(=S)Nc2ccc(Cl)cc2Cl)cc1 | -7.1 | -1.3 | -3.3 | 52.6* | 10.8 | -1.3
C[C@H](CO)N1C[C@H](C)[C@@H](CN(C)Cc2ccc(C(=O)Nc3ccccc3N)cc2)Oc2c(NS(=O)(=O)c3ccccc3)cccc2C1=O | · | 5.8 | · | -6.6 | · | 9.9
O=C(Nc1ccccc1)N1CCCCN2[C@@H](CO)[C@@H](c3ccc(C#Cc4ccccc4)cc3)[C@@H]2C1 | · | 107.3* | · | 43.1 | · | 3.1
Cc1ccc(S(=O)(=O)N(C)C[C@H]2Oc3ccc(NS(=O)(=O)c4ccc(F)cc4)cc3CC(=O)N([C@H](C)CO)C[C@H]2C)cc1 | · | 103.6* | · | -16.4 | · | 4.8
SMILES | Shn3 3UTR inh | PAX8 inh HTS | EBV LMP1 NFkB | EWS-Fli block | TRPM1 prom inh | LGR2 antag
Cc1ccc(N(Cc2cc(=O)[nH]c3ccccc23)C(=O)CCl)c(C)c1 | -4.4 | 68.8* | 46.9* | 67.4* | ? | 30.3
O=C1C2C3C=CC(C4CC34)C2C(=O)N1/N=C/c1ccc([N+](=O)[O-])o1 (stereo unspecified) | -1.4 | 17.6 | -94.0 | 20.5 | 74.6* | 25.9
C[C@H](CO)N1C[C@H](C)[C@@H](CN(C)Cc2ccc(-c3ccccc3)cc2)Oc2ccc(NS(=O)(=O)c3ccc(Cl)cc3)cc2CC1=O | · | 40.9 | · | 12.8 | · | 6.1
COc1ccc2[nH]c3c(N4CC(C)OC(C)C4)ncnc3c2c1 (stereo unspecified) | · | -16.8 | · | · | · | ·
COCCNC(=O)c1cc2c(c(-c3cccc(C4=CCCC4)c3)n1)[C@@H](CCO)N([S@](=O)C(C)(C)C)C2 | · | -3.7 | · | 1.8 | · | -3.8
O=C(C[C@@H]1C=C[C@H](NC(=O)CN2CCOCC2)[C@@H](CO)O1)NCCc1ccncc1 | · | · | · | 3.7 | · | -2.7
Cc1ccc(C)c(N2CCN(C(=S)Nc3ccc4nc(N5CCN(C)CC5)cc(C)c4c3)CC2)c1 | 41.1 | 36.2 | 3.0 | 30.0 | 84.7* | 12.2
CC(=O)O[C@H]1C(=O)[C@]2(C)[C@H]([C@H](OC(=O)c3ccccc3)[C@]3(O)C[C@H](OC(=O)[C@H](O)[C@@H](NC(=O)c4ccccc4)c4ccccc4)C(C)=C1C3(C)C)[C@]1(OC(C)=O)CO[C@@H]1C[C@@H]2O | 39.7 | 40.4 | 13.2 | 61.2* | 29.8 | 3.5
CCCCC[C@@H](C)N1C[C@H](COCc2ccccc2)Oc2cc(N3CC[C@@H](N(C)C)C3)ccc2S1(=O)=O | · | 84.5* | · | 42.2 | · | 24.2
CCCOc1ccc(/C=N/NC(=O)CSCc2ccc([N+](=O)[O-])cc2)cc1OCC | 16.1 | 83.5* | -5.7 | -9.2 | -11.1 | -7.1
COc1cccc(C(=O)N2CCN(c3ccccn3)CC2)c1 | 13.8 | -36.8 | 48.5* | 2.2 | -5.2 | -14.4
Cc1cc(C)c(C(=O)/C=C/c2cccc3ccccc23)c(=O)[nH]1 | 55.3 | 99.1* | 58.5* | 21.1 | 86.7* | 67.3*
O=C(CSc1nnc(SCc2ccccc2)s1)N/N=C/c1ccc(C(=O)O)cc1 | -22.9 | -4.9 | -11.0 | 17.3 | 0.4 | 14.8
C[C@H]1CCCCO[C@H](CN(C)Cc2ccc(C(F)(F)F)cc2)[C@@H](C)CN([C@@H](C)CO)C(=O)c2cc(NC(=O)Nc3ccc(F)cc3)ccc2O1 | · | 95.5* | · | 11.9 | · | -44.3
COc1ccc2c(c1)c1ccc3c(c1n2C)C(=O)C=CC3=O | 96.2* | 11.2 | -92.3 | 60.1* | 91.9* | -2.0
CC(C)(C)OC(=O)N/N=C/c1cccn1-c1ccc([N+](=O)[O-])cc1 | -16.5 | -25.3 | 2.6 | -9.5 | -6.3 | -25.3
C[C@H]1CCCCO[C@@H](CN(C)C(=O)Nc2ccc(C(F)(F)F)cc2)[C@@H](C)CN([C@@H](C)CO)C(=O)c2cc(NS(=O)(=O)c3cccs3)ccc2O1 | · | 61.7* | · | 14.0 | · | 6.2
